Values without a mark were called inactive. Inconclusive results are not listed. Activity calls are given as the source filed them. Unless noted, the call rests on the fitted dose curve; in most records, active means well fitted curve in the direction sought with a large enough effect; inconclusive means small, poorly fitted or top-dose-only effect, or another doubt; inactive means no such curve, though single readings can be large; an effect the other way counts as inactive or inconclusive.

Experimental findings from PubChem BioAssay (NCATS) are described below.

For test [1], the target named is Glutaminase kidney isoform, mitochondrial (Homo sapiens) (UniProt O94925). In words: qHTS for Inhibitors of Glutaminase (GLS): LOPAC Validation (AID 624146). Further: nearly all actives have a fitted effect of over 60% in size. Further: potency means the concentration at half of the fitted maximal effect. In outline:
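Compounds were pin-transferred onto hKGA, after which L-glutamine (1 mM solution) and a detection mix of glutamate oxidase, HRP and Amplex Red were added. Initial and 30 min RT fluorescence reads were collected.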
For orientation: Quantitative high-throughput screening tests each substance at several concentrations.

Test [2] is described as follows: qHTS of Trypanosoma Brucei Inhibitors: LOPAC Validation (AID 624147). Further: 0% is about no effect. In outline:
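Readout: single end-point luminescence (Kinase-Glo Plus, 10 min). Reaction conditions were TbPYK/substrate plus 130 uM ADP, 45 min at RT, pH 7.2 TEA buffer. No-enzyme wells served as controls, and data were normalized before concentration-response fitting.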

The target in test [3] is Glucagon-like peptide 1 receptor (Homo sapiens) (UniProt P43220). Description: qHTS of GLP-1 Receptor Agonists: LOPAC Validation (AID 624148).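 Further: 0% is about no effect; higher luminescence signal means agonism.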 Summed up: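 HEK293 cells stably co-expressing GLP-1R and a cAMP-responsive luciferase reporter, plated 12 hours before compound, then incubated 4-6 hr at 37 deg C. Luminescence read 12 min after detection reagent.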
Glucagon-like peptide 1 receptor (Homo sapiens), sequence (P43220 whole entry, looked up): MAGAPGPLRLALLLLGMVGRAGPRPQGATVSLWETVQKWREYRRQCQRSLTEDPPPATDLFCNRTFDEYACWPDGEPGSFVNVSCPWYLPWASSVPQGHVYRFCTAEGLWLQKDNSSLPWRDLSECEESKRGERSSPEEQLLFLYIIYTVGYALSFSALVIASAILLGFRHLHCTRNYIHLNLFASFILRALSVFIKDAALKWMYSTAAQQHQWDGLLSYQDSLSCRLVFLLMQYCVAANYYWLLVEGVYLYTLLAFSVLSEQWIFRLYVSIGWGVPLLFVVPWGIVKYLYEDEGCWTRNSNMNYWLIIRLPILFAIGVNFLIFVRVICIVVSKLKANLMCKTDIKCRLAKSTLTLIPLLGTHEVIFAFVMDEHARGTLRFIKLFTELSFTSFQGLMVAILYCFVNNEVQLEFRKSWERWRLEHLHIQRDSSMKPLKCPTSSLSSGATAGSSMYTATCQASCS
The nature of test [4]: HTS Assay for Allosteric Antagonists of the Human D2 Dopamine Receptor: Hit Validation in HTRF (AID 624455).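 Further: stable D1 dopamine receptor cell line scored for blocking the D1 response; on the % scale 0 is the no-effect control and ±100 the full control effect.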 Summed up: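 Hits were examined in an HTRF assay using cells stably expressing the D1 dopamine receptor, scoring inhibition of the D1-mediated response. The preceding primary screen tracked calcium flux after an EC80 dopamine addition in force-coupled, inducible Hek293 Trex D2 cells.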
Background: In TR-FRET formats the signal depends on donor and acceptor labels being close together.

Test [5] is described as follows: qHTS of Nrf2 Activators: LOPAC Validation (AID 624149). Further: 0% is about no effect. In outline: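 AREc32 cells carrying an ARE-driven firefly luciferase were grown overnight in OPTI-MEM with 5% FBS, then exposed to compounds for 24 hr at 37 deg C. Luciferase signal was read after 30 min with Steady-Glo at RT.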
Test [6] has as its target Peroxisome proliferator-activated receptor alpha (Homo sapiens) (UniProt Q07869). Description: qHTS assay for small molecule agonists of the peroxisome proliferator-activated receptor alpha (PPARalpha) signaling pathway (AID 651778). Further: % of control where 0% means no effect. The conditions noted are these: PathHunter PPARalpha complementation, chemiluminescence, 6 h; max response: stronger effect = higher value. In outline: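 Enzyme-fragment complementation assay in which ligand-bound PPARalpha translocates and forms an active enzyme that generates chemiluminescence. Cells were plated overnight, exposed to compound for 6 hr at 37 C, and then given detection reagent for 60 min at room temperature.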

Test [7] can be described thus: qHTS assay for small molecule activators of the p53 signaling pathway (AID 651743; active means well fitted activation curve with a large enough effect in the signal ratio, not every such curve was filed as active; the % refers to the signal ratio; further: series mostly up to about 92 µM; % of control where 0% means no effect). Particulars: HCT-116 p53RE-bla, beta-lactamase FRET ratio, 16 h; stronger effect = higher value. In outline:
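HCT-116 p53RE-bla, 4,000 cells/well; 5 h settle; cpd/DMSO 16 h, 37 C; LiveBLAzer B/G 2 h RT; fluorescence intensity.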

A short description of test [8]: qHTS assay for small molecule activators of the nuclear factor-kappa B (NF-kB) signaling pathway (AID 651749; active means well fitted activation curve with a large enough effect in the signal ratio; the % refers to the signal ratio; further: series mostly up to about 77 µM; % of control where 0% means no effect). The conditions noted are these: NF-kB-bla ME-180 cells, beta-lactamase FRET ratio, 16 h; stronger effect = higher value. In outline: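 Incubation lasted 16 hr at 37C in 5% CO2 after 23 nL compound addition to ME-180 NF-kB-bla cells. Activation appears as beta-lactamase-mediated FRET loss.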

Test [9] in a line: qHTS assay for environmental chemicals that activate the Aryl hydrocarbon Receptor (AhR) signaling pathway (AID 651777). Further: % of control where 0% means no effect; nearly all actives have a fitted effect of over 15% in size. Particulars: 1A2-DRE human hepatoma cells, luciferase, 24 h; stronger effect = higher value. In outline: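 Reporter gene assay: hepatoma cells with DRE/CYP1A2-luciferase, 24 hr compound incubation at 37 C, 5% CO2, luminescence after One-Glo (30 min, RT).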

Glutaminase kidney isoform, mitochondrial (Homo sapiens), sequence (O94925 whole entry, looked up, canonical isoform): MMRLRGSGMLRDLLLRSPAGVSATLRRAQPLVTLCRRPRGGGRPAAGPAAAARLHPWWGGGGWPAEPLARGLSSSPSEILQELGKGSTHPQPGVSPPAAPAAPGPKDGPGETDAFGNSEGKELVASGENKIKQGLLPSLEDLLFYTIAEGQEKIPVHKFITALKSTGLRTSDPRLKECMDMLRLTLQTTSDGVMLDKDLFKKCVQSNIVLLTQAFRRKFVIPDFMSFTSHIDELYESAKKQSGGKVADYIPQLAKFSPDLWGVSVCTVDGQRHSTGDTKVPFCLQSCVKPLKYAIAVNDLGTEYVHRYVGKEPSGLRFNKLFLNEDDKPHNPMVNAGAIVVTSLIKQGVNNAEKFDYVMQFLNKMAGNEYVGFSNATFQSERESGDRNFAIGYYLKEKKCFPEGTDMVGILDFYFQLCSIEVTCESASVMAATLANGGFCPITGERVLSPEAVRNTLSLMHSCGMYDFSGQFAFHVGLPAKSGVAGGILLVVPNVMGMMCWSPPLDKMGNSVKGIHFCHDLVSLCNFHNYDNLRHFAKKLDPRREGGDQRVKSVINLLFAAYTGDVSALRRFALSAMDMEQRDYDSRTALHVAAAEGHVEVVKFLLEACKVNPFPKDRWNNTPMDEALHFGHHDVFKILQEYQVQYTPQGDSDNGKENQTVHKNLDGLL
Peroxisome proliferator-activated receptor alpha (Homo sapiens), sequence (Q07869 whole entry, looked up, the tested form may be a part): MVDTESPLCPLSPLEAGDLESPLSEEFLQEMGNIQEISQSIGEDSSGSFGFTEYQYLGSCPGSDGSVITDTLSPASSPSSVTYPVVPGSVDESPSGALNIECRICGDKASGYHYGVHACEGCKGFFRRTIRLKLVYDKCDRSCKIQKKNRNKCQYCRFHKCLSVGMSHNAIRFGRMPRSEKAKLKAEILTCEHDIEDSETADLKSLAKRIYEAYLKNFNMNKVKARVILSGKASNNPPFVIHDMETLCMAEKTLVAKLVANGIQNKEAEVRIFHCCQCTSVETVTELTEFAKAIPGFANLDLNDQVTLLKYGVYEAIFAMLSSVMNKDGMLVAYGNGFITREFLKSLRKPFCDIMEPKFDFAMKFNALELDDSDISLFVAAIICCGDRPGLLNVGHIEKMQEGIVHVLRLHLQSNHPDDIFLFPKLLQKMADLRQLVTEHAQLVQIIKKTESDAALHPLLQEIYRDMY

For the compound `O=c1oc(Cl)c(Cl)c2ccccc12`, the Potency result in [1], in [2], in [3] and in test [4] was “inactive” each time.

`CCC1(O)CC2CN(CCc3c([nH]c4ccccc34)[C@@](C(=O)OC)(c3cc4c(cc3OC)N(C)C3[C@]45CCN4CC=C[C@@](CC)([C@@H](OC(C)=O)[C@]3(O)C(=O)OC)[C@H]45)C2)C1` (some centres not stated): in test [1], the Potency was 8910 nM (active). The Potency result in test [2], in [3] and in test [4] was “inactive” throughout.

In the case of `COc1ccc(-c2cc3ncc(C)n3c(Nc3ncccc3C(N)=O)n2)cc1OC`, the Potency entry in test [1], in test [2], in test [5] and in test [4] was “inactive” each time.

Regarding `C[C@](Cc1ccc(O)c(O)c1)(NN)C(=O)O`, the Potency in [1] was 1580 nM (active). The Potency result in test [3] and in [5] was “inactive” each time.

In the case of `Cc1ccccc1/C=C/C1=NCCN1`, the Potency result in test [1], in test [2], in test [3] and in test [4] was “inactive” in each case.

Consider `CC(=O)SC1CC2=CC(=O)CC[C@]2(C)C2CC[C@@]3(C)C(CC[C@@]34CCC(=O)O4)C12` (some centres not stated), for which the Potency result in [1], in test [2], in test [3], in [5] and in [4] was “inactive” throughout.

In the case of `CC[C@H](NC(=O)c1c(C)c(-c2ccccc2)nc2ccccc12)c1ccccc1`, the Potency result in test [1], in test [2], in test [3] and in test [4] was “inactive” each time.

Consider `Cc1cccc(C)c1OCC(N)C(C)C` (configuration not stated), for which the Potency entry in test [1], in test [2], in test [5] and in test [4] was “inactive” each time.

For `CC[C@@H]1Cc2cc(O)ccc2C2=C1c1ccc(O)cc1C[C@H]2CC`, the Potency in test [1] was 794 nM (active). Further, the Potency result in test [2] and in test [5] was “inactive” in each case. Also, the max response in [6] is -2.38%.

For `Nc1nc2[nH]c(=O)cnc2c(=O)[nH]1`, the Potency result in test [1], in test [2], in [3], in [5] and in [4] was “inactive” throughout.

Consider `Brc1c(Br)c(Br)c2[nH]cnc2c1Br`, for which the Potency entry in test [1], in test [2], in test [3], in test [5] and in test [4] was “inactive” in each case.

`CC(/C=C/c1cccc(Oc2ccc(F)cc2)c1)N(O)C(N)=O` (configuration not stated): in test [1], the Potency was 1780 nM (active). In addition, the Potency result in [2], in [3], in test [5] and in test [4] was “inactive” throughout.

On to `Cc1cc(Cn2cnc3c2C[C@@H](C(=O)O)N(C(=O)C(c2ccccc2)c2ccccc2)C3)ccc1N`, for which the Potency entry in [1], in test [2], in test [5] and in test [4] was “inactive” throughout.

With `Cn1cc(C(=O)OCC2CCN(CCNS(C)(=O)=O)CC2)c2ccccc21`, the Potency entry in test [1], in test [2], in [5] and in test [4] was “inactive” each time.

For `N=C(N)c1ccccc1`, the Potency entry in test [1], in [2], in [3] and in test [4] was “inactive” throughout.

On to `CCCn1c(=O)c(C)cn2nc(N)nc12`, for which the Potency result in [1], in test [2], in [3], in test [5] and in test [4] was “inactive” each time.

As to `CC(C)(C)c1ccc(/C=C/C(=O)Nc2ccc3c(c2)OCCO3)cc1`, the Potency entry in test [1], in [2], in test [5] and in [4] was “inactive” throughout.

With `C=C1C[C@@]23CC[C@H]4[C@@](C)(CCC[C@@]4(C)C(=O)O)[C@@H]2CC[C@]1(O)C3`, the Potency result in test [1], in [2], in test [3], in test [5] and in test [4] was “inactive” in each case.

Turning to `Cc1nc2n(c(=O)c1CCN1CCC(c3noc4cc(F)ccc34)CC1)CCCC2O` (configuration not stated), the Potency entry in test [1], in test [2], in [3], in test [5] and in test [4] was “inactive” in each case.

For `Nc1nc2c(cnn2CCc2ccccc2)c2nc(-c3ccco3)nn12`, the Potency entry in test [1], in test [2], in [3] and in test [4] was “inactive” throughout.

As to `O=c1[nH]c(=S)[nH]c(-c2ccccc2)c1Cc1c(O)ccc2ccccc12`, the Potency in test [1] was 8910 nM (active). Besides, the Potency result in test [2], in [3], in test [5] and in test [4] was “inactive” throughout.

For the compound `C=CCNc1ncnc2ccc(Br)cc12`, the Potency result in test [1], in test [2], in [3], in test [5] and in [4] was “inactive” each time.

In the case of `CC(C)(CO)Cc1cc(C(C)(C)C)c(O)c(C(C)(C)C)c1`, the Potency in [1] was 1780 nM (active). The Potency entry in test [2], in test [3], in test [5] and in test [4] was “inactive” in each case.

With `NC(=O)CNCCC(c1ccccc1)c1ccccc1`, the Potency result in [1], in [2], in test [3] and in [4] was “inactive” each time.

With `N=C(N)c1ccc(OCCCCCOc2ccc(C(=N)N)cc2)cc1` (tested in a mixture with another compound), the Potency result in test [1], in [2], in test [3], in [5] and in [4] was “inactive” in each case.

As for `COC(=O)[C@H](NC(=O)c1cc(-c2ccccc2)nc2ccccc12)c1ccccc1`, the Potency result in test [1], in [2] and in test [4] was “inactive” in each case.

Regarding `OC[C@H]1O[C@H](n2cnc3c(N[C@H]4CCC[C@@H]4O)ncnc32)[C@H](O)[C@@H]1O`, the Potency entry in [1], in [2], in test [3], in [5] and in test [4] was “inactive” throughout.

Take `CC1=C(/C=C/C(C)=C/C=C/C(C)=C\C(=O)O)C(C)(C)CCC1`: the Potency entry in test [1], in test [2], in test [3], in [5] and in test [4] was “inactive” in each case. Besides, the values for the activation in test [7], in test [8] and in test [9] were -4.89%, -1.8% and 6.61%, respectively. For the same compound, in test [6], the max response is 0.529%.
